Test results as given in the supplement of paper PMC11732987, “Enantioselective OTUD7B fragment discovery through chemoproteomics screening and high-throughput optimisation” (Communications Chemistry, 2025).

Legend:
Experiment in all cases: log2 ratio of Biotin-Ahx-Ub-VS probe labelling (fragment/DMSO); higher = less target engagement (more negative = stronger competition), active = hit call of the paper (q ≤ 0.05, log2 ratio ≤ -1)
Settings in all cases: compound concentration: 200 uM; treatment time: 3 h
USP19 = target: T1, USP19 (UniProt O94966)
T1 sequence (whole entry): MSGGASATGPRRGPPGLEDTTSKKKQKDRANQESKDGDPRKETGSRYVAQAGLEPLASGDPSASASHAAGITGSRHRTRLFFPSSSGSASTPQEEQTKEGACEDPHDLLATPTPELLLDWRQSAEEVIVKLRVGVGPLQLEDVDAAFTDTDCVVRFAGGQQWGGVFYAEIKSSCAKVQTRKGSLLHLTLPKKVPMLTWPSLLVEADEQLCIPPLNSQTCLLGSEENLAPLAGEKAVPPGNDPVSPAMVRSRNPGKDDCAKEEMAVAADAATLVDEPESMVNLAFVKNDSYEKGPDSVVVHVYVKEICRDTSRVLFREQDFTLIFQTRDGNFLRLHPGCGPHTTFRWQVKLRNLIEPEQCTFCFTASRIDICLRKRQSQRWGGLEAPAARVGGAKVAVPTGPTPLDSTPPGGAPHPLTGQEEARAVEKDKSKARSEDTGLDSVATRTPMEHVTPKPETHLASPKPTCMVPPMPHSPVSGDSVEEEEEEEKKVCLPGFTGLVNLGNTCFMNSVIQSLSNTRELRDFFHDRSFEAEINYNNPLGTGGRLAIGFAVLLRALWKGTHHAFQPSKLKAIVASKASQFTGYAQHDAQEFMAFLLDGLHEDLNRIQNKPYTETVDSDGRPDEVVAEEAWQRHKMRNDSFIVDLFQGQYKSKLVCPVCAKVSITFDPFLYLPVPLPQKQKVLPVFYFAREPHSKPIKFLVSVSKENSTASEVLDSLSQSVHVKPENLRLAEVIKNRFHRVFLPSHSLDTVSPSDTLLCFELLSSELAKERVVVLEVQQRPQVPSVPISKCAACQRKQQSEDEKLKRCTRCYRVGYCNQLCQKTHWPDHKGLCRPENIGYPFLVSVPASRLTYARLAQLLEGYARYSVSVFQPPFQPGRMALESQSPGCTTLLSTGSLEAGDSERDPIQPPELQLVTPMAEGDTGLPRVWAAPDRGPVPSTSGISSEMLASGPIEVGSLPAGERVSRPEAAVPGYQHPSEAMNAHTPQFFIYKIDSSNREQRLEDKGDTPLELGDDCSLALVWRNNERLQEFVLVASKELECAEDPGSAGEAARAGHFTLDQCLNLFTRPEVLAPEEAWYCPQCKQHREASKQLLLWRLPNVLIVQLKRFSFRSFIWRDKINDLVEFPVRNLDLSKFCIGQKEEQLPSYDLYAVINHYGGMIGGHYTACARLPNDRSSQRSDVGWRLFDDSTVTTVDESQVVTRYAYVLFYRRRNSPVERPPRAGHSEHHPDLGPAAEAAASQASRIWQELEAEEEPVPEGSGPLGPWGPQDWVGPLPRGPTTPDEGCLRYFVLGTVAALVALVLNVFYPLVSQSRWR
Summary of the method: (§1)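 Labelled DUBs from HEK293T lysate were NeutrAvidin-enriched, digested with LysC and trypsin, and run by diaPASEF LC-MS/MS. Before that, each 495 µg sample in Tris/CHAPS/IGEPAL buffer with protease inhibitors was treated in triplicate with fragment at 200 µM or vehicle for 3 h, then with Biotin-Ahx-Ub-VS at 0.5 µM final for 1 h. Values are average log2 ratios of fragment over vehicle by unpaired t-test, based on global-median-normalised Spectronaut label-free quantities from proteins with ≥2 unique peptides.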

USP22 = target: T2, USP22 (UniProt Q9UPT9)
T2 sequence (whole entry): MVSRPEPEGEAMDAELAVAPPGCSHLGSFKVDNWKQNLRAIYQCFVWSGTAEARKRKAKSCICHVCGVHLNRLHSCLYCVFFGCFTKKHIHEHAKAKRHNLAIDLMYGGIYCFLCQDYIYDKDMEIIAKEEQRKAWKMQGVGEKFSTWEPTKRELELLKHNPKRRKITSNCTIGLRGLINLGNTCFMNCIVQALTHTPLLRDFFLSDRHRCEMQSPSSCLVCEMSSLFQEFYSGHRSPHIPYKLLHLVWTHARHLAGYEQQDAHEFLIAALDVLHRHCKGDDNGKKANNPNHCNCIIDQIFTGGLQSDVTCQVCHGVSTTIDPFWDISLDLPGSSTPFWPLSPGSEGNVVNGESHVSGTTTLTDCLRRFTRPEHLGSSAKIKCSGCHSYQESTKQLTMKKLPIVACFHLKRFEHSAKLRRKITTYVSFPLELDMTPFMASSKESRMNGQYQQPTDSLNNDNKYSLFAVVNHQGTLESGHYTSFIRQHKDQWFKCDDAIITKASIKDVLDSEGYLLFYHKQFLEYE
Summary of the method: as §1

USP24 = USP24 (UniProt Q9UPU5)
Summary of the method: as §1

USP25 = target: T3, USP25 (UniProt Q9UHP3)
T3 sequence (whole entry): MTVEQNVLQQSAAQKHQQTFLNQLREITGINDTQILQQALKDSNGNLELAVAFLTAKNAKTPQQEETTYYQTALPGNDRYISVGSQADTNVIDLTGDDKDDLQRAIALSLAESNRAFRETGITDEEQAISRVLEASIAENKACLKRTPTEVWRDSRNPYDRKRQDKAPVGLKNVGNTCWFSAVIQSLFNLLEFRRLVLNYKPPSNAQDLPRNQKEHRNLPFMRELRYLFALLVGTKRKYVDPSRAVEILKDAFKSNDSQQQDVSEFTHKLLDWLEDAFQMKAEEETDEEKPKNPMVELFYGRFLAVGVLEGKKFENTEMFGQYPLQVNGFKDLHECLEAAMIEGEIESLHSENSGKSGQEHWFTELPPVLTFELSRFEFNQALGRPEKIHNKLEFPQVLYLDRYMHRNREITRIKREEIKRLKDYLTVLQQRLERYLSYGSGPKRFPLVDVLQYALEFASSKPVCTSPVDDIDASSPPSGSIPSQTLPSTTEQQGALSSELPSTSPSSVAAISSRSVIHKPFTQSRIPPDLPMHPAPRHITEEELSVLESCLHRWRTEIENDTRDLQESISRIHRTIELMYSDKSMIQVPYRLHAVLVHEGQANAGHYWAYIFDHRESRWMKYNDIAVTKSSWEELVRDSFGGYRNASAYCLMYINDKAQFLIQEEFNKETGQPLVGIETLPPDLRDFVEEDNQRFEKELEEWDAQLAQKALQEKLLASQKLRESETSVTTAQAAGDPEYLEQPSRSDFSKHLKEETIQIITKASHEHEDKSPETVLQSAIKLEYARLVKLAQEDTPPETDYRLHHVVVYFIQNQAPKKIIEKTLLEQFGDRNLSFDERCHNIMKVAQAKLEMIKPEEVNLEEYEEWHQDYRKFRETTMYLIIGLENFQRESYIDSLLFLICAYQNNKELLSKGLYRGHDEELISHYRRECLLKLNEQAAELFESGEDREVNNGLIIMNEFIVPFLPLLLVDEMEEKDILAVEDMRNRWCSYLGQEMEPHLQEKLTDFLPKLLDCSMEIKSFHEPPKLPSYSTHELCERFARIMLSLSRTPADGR
Summary of the method: as §1

USP28 = target: T4, USP28 (UniProt Q96RU2)
T4 sequence (whole entry): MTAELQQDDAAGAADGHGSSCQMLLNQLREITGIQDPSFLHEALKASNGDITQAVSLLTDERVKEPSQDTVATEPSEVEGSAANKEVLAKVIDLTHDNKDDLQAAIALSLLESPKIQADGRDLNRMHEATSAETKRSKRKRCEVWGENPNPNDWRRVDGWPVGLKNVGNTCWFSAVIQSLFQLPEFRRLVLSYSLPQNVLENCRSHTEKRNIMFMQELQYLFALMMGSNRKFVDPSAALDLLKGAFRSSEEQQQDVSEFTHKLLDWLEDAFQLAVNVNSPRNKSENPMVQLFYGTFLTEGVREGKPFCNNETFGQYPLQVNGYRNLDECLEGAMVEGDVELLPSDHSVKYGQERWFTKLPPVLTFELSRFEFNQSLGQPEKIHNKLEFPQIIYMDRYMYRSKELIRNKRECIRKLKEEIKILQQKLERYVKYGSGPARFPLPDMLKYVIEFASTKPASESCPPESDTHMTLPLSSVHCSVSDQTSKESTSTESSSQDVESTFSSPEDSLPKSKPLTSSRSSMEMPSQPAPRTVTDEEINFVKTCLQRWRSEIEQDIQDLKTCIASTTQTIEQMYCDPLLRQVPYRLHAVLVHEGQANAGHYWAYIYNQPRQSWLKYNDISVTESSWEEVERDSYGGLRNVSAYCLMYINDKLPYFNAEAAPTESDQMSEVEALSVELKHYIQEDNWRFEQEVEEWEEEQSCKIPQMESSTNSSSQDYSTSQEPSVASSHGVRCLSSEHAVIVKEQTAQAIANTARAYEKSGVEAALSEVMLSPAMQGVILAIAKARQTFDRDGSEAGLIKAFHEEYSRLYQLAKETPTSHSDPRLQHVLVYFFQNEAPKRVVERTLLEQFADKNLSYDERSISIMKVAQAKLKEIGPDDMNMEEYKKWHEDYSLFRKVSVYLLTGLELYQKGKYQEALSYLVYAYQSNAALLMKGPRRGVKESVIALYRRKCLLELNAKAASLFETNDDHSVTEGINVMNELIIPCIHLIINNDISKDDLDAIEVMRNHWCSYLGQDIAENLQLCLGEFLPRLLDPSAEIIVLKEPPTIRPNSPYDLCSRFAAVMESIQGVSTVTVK
Summary of the method: as §1

Measured: log2 ratio of Biotin-Ahx-Ub-VS probe labelling

Chain of USP24 (Q9UPU5 whole entry): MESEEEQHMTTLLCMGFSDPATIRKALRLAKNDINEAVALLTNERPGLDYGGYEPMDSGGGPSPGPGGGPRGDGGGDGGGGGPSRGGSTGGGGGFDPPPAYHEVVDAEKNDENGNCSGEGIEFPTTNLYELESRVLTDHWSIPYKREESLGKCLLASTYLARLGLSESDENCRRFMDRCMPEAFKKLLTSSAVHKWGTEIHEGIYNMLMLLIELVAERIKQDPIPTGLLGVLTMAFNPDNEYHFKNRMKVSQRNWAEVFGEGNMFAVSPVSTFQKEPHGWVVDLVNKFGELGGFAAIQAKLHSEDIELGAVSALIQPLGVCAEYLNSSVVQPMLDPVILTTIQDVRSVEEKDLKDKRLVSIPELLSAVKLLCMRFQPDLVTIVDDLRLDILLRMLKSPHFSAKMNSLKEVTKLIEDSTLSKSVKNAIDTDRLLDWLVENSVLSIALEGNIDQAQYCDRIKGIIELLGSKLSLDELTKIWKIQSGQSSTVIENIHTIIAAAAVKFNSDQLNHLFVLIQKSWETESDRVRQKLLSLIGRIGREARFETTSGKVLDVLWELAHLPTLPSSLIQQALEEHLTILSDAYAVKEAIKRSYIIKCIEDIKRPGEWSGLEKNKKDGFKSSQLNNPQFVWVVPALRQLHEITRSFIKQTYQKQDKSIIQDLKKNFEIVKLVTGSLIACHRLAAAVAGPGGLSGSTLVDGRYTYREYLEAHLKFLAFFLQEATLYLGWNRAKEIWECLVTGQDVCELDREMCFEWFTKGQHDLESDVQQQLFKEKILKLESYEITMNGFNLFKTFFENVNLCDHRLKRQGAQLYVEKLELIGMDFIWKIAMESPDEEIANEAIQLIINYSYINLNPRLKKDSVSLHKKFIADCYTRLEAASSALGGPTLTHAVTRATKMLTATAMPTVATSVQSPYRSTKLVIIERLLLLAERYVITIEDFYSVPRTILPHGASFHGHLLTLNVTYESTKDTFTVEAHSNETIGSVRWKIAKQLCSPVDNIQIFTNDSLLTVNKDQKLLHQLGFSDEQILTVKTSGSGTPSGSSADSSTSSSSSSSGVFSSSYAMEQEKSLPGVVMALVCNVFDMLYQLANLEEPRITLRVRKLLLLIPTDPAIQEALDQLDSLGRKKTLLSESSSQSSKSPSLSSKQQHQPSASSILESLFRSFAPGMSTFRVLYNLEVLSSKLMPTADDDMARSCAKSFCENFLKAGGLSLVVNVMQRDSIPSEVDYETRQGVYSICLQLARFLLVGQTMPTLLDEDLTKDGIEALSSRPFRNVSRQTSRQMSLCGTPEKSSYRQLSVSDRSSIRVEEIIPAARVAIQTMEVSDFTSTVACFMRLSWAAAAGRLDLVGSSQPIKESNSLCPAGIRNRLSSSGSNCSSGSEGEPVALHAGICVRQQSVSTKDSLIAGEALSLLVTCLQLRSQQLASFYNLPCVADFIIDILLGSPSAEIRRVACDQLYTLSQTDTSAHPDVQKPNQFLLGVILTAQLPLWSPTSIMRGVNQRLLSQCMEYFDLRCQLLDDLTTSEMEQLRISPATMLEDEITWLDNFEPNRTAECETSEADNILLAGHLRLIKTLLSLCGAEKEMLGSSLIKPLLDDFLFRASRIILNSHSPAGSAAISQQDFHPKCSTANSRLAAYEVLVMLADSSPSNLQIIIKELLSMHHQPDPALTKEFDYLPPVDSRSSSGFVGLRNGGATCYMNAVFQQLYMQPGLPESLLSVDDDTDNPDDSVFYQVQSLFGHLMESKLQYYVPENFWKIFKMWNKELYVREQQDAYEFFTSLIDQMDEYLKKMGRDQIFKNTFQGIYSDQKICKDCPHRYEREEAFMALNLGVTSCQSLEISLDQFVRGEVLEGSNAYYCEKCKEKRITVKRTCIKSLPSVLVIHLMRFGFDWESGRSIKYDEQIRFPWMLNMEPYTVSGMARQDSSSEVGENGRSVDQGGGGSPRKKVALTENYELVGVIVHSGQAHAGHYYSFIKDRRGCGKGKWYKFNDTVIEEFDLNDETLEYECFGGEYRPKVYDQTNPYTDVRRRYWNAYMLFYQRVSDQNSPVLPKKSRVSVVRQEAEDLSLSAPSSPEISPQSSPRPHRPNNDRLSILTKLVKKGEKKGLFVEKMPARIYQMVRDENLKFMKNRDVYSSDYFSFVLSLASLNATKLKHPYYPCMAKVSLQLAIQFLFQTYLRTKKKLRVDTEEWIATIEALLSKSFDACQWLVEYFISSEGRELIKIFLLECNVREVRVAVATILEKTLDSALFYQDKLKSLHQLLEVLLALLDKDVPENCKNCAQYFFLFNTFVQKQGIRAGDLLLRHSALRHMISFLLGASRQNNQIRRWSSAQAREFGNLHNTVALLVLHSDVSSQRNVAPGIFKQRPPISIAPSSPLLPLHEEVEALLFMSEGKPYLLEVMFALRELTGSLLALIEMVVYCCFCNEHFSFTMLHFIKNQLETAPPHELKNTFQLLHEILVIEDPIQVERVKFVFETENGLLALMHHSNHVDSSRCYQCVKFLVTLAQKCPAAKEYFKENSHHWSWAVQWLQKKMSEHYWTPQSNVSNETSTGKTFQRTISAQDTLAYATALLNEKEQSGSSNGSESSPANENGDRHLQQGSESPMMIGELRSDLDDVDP

Cc1ccc(N2CCC(NC(=O)CCl)C2=O)cc1 (stereo not given)
inactive: USP19 0.0818 | USP22 -0.233 | USP24 0.141 | USP25 0.0471 | USP28 -0.0346
